PubChem BioAssay AID1159580 (chemical genetic matrix, 2015)
Values joined by “and” are separate entries in the source; they are usually repeats but may differ in a detail not shown here. Identical values can stand only once. In all, about 5,500 compounds went through this assay and about 2,000 (36%) were called active. About 18% were inconclusive and are not listed. Rule as the data show it: active = normalized growth mostly below about 0.91 (no sharp cut-off); inconclusive = no clear call, values can overlap the other calls; inactive = mostly above about 0.92. Some of the results follow.

Test: chemical genetic growth profiling, strain panel (AID 1159580);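 also: tested at 20 µM; growth read once vehicle control cultures reached saturation at 30 °C; 1 = growth at the plate median or of vehicle wells; lower values mean less growth of the strain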
Conditions: S. cerevisiae deletion strains, growth OD

Measured: normalized growth

Cc1c(NC(=O)c2cccnc2)c(=O)n(-c2ccccc2)n1C
inactive: locus YAL013W, strain DEP1, active compounds read low 0.996 | locus YAL021C, strain ccr4, active compounds read low 1.02 | locus YAL026C, strain drs2, active compounds read low 0.999 | locus YAL030W, strain snc1, active compounds read low 1 | locus YBL061C, strain skt5, active compounds read low 1 | locus YBR009C, strain hhf1, active compounds read low 0.966 | locus YBR021W, strain FUR4, active compounds read low 1.03 | locus YBR023C, strain chs3, active compounds read low 1.01 | locus YBR171W, strain sec66, active compounds read low 1 | locus YBR229C, strain ROT2, active compounds read low 0.964 | locus YBR231C, strain swc5, active compounds read low 1.01 | locus YBR279W, strain paf1, active compounds read low 0.999 | locus YCL011C, strain gbp2, active compounds read low 1 | locus YCL016C, strain dcc1, active compounds read low 0.999 | locus YCL029C, strain bik1, active compounds read low 0.997 | locus YCL061C, strain MRC1, active compounds read low 1 | locus YCL069W, strain vba3, active compounds read low 0.989 | locus YCR088W, strain abp1, active compounds read low 0.997 | locus YDL005C, strain med2, active compounds read low 1 | locus YDL035C, strain GPR1, active compounds read low 0.992 | locus YDL040C, strain nat1, active compounds read low 0.988 | locus YDL074C, strain BRE1, active compounds read low 0.949 | locus YDL101C, strain DUN1, active compounds read low 0.981 | locus YDL134C, strain PPH21, active compounds read low 1.01 | locus YDL185W, strain tfp1, active compounds read low 0.983 | locus YDL192W, strain arf1, active compounds read low 0.994 | locus YDR001C, strain nth1, active compounds read low 0.992 | locus YDR069C, strain doa4, active compounds read low 1.01 | locus YDR101C, strain arx1, active compounds read low 0.988 | locus YDR137W, strain rgp1, active compounds read low 0.992 | locus YDR159W, strain sac3, active compounds read low 1 | locus YDR162C, strain NBP2, active compounds read low 1 | locus YDR195W, strain ref2 0.998 | locus YDR297W, strain sur2, active compounds read low 0.999 | locus YDR318W, strain mcm21, active compounds read low 1 | locus YDR334W, strain swr1, active compounds read low 0.999 | locus YDR335W, strain msn5, active compounds read low 0.997 | locus YDR388W, active compounds read low 1 | locus YDR392W, strain spt3, active compounds read low 0.934 | locus YDR502C, strain sam2, active compounds read low 0.994 | locus YEL003W, strain gim4, active compounds read low 1 | locus YEL037C, strain rad23, active compounds read low 0.994 | locus YEL061C, strain CIN8 (second series), active compounds read low 1 | locus YEL061C, strain CIN8, active compounds read low 0.98 | locus YER015W, strain faa2, active compounds read low 1 | locus YER016W, strain bim1, active compounds read low 1 | locus YER110C, active compounds read low 0.997 | locus YER111C, strain swi4, active compounds read low 0.997 | locus YER155C, strain BEM2 (second series), active compounds read low 1.02 | locus YER155C, strain BEM2, active compounds read low 1 | locus YER167W, strain BCK2, active compounds read low 1 | locus YFR010W, strain ubp6, active compounds read low 0.997 | locus YGL078C, strain dbp3, active compounds read low 0.988 | locus YGL086W, strain mad1, active compounds read low 0.985 | locus YGL167C, strain pmr1, active compounds read low 1 | locus YGL173C, strain kem1, active compounds read low 1.01 | locus YGL227W, strain vid30, active compounds read low 0.998 | locus YGL240W, strain doc1, active compounds read low 1.01 | locus YGL248W, strain PDE1, active compounds read low 0.974 | locus YGL253W, strain hxk2, active compounds read low 1 | locus YGR078C, strain PAC10, active compounds read low 0.97 | locus YGR135W, strain pre9, active compounds read low 1.07 | locus YGR252W, strain gcn5, active compounds read low 1.02 | locus YHR013C, strain ard1, active compounds read low 0.96 | locus YHR027C, strain rpn1, active compounds read low 1.01 | locus YHR030C, strain SLT2, active compounds read low 1 and 1.04 | locus YHR079C, strain IRE1 (second series), active compounds read low 0.992 | locus YHR079C, strain IRE1, active compounds read low 1.02 | locus YHR094C, strain hxt1, active compounds read low 0.998 | locus YHR129C, strain ARP1, active compounds read low 1 | locus YHR142W, strain chs7, active compounds read low 1 | locus YHR200W, strain rpn10, active compounds read low 0.992 | locus YIL066C, strain RNR3, active compounds read low 0.974 | locus YIL073C, strain SPO22, active compounds read low 1.04 | locus YIL125W, strain kgd1, active compounds read low 0.987 | locus YIR030C, strain dcg1, active compounds read low 0.999 | locus YJL092W, strain hpr5, active compounds read low 1 | locus YJL095W, strain BCK1 (second series), active compounds read low 1 | locus YJL095W, strain BCK1, active compounds read low 0.964 and 1.04 | locus YJL115W, strain asf1, active compounds read low 1 | locus YJL129C, strain trk1, active compounds read low 1.01 | locus YJL134W, strain LCB3, active compounds read low 0.995 | locus YJL154C, strain vps35, active compounds read low 0.989 | locus YJL164C, strain tpk1, active compounds read low 1.01 | locus YJL166W, strain qcr8, active compounds read low 1.01 | locus YJL168C, strain set2, active compounds read low 0.987 | locus YJL187C, strain SWE1 (second series), active compounds read low 0.95 | locus YJL187C, strain SWE1, active compounds read low 0.999 | locus YJR043C, strain POL32, active compounds read low 0.924
